Records with an inconclusive call do not appear. The source made the active and inactive calls. The call rests on the fitted dose curve; in most records, active means well fitted inhibition curve with a large enough effect; inconclusive means small, poorly fitted or top-dose-only effect; inactive means flat fitted curve, though single readings scatter.
Experiments:
KB-3-1 = test: Cytotoxic Profiling of Annotated Libraries Using Quantitative High-Throughput Screening (AID 1296008); details: Five cell lines viability, CellTiter-Glo ATP luminescence, 48-72 h; max response: active compounds read low; on max response: on the % scale 0 is the no-effect control and ±100 the full control effect
Procedure, shortened: (§1)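 Compounds were pin-transferred onto cells and incubated 48 or 72 hr at 37 degree Celsius, 95% humidity. CellTiter-Glo was added, plates sat 10 min at room temperature, then ATP-coupled luminescence was imaged as the viability read-out.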

CRL-7250 [1] = test: as above; details: Five cell lines viability, CellTiter-Glo ATP luminescence, 48-72 h; max response: active compounds read low
Procedure, shortened: as §1

HEK293 = test: as above; details: Five cell lines viability, CellTiter-Glo ATP luminescence, 48-72 h; max response: active compounds read low
Procedure, shortened: as §1

HaCat = test: as above; details: Five cell lines viability, CellTiter-Glo ATP luminescence, 48-72 h; max response: active compounds read low
Procedure, shortened: as §1

NIH3T3 = test: as above; details: Five cell lines viability, CellTiter-Glo ATP luminescence, 48-72 h; max response: active compounds read low
Procedure, shortened: as §1

CRL-7250 [2] = test: qHTS assay to identify novel small-molecules to repurpose for Merkel cell carcinoma treatment (AID 1296009); details: MCC and control cell lines, CellTiter-Glo viability, 72 h; at 44.8 µM (top of the series) unless noted
Procedure, shortened: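 Viability readout: ATP luminescence (CellTiter-Glo) after 72 hr drug exposure at 37 degree celsius. Dose-response format was 8 points for NPC and 11 points for MIPE; data normalized to in-plate controls.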

Measured: max response
Further: nearly all actives have a fitted effect of over 60% in size.

CCOC(=O)/C=C(C)/C=C/C[C@@H](C)CCCC(C)C
inactive: KB-3-1 3.85%

CN1CCCC1CCOC(c1cc2nccc(C(=O)O)c2[nH]1)c1ccccc1Cl (stereo not given)
inactive: CRL-7250 [1] | HEK293 1.78% | HaCat -3.9% | KB-3-1 7.27% | NIH3T3 | CRL-7250 [2]

CCC1NC(=O)C2C(Cl)C(Cl)CN2C(=O)C(C(C)O)NC(=O)CC(c2ccccc2)NC(=O)C(CO)NC1=O (stereo not given)
inactive: CRL-7250 [1] 3.8% | HEK293 -1.23% | HaCat 4.16% | NIH3T3

CCCCCCn1c(=O)c(C(=O)Nc2ccc(C(=O)OCCC)cc2)c(O)c2ccccc21
inactive: CRL-7250 [1] 0.836% | HEK293 | HaCat | NIH3T3 4.2%

CCCCCOc1cc2c(cc1-c1cc(/C=C/C(=O)O)ccc1O)C(C)(C)CCC2(C)C
inactive: CRL-7250 [1] -2.58% | HEK293 | HaCat | NIH3T3 -4.13%

CC1=C2C[C@H]3[C@@H](CC=C4C[C@@H](O)CC[C@@]43C)[C@@H]2CC[C@]12O[C@@H]1C[C@H](C)CN[C@H]1[C@H]2C
inactive: CRL-7250 [1] 0.632% | HEK293 | HaCat 3.98% | NIH3T3

Cc1cccc(NC(=O)N[C@@H]2N=C(c3ccccc3)c3ccccc3N(C)C2=O)c1
inactive: CRL-7250 [1] | HEK293 -5.08% | HaCat | KB-3-1 9% | NIH3T3 | CRL-7250 [2]

C[N+]1(C)[C@@H]2CC[C@H]1CC(OC(=O)c1c[nH]c3ccccc13)C2 (stereo not given in full)
inactive: KB-3-1 -6.15%

OC1(c2ccc(Cl)cc2)c2ccccc2C2=NCCN21 (stereo not given)
inactive: CRL-7250 [1] | HEK293 -19.8% | HaCat 0.153% | NIH3T3 | CRL-7250 [2]

— PubChem BioAssay (NCATS)
